PubChem BioAssay AID686996 (Broad Institute, 2013)
Hit rate of the full screen: of about 350,000 compounds, about 1,900 (0.54%) were called active. The sample holds actives, similar compounds and a random draw of the others, so the mix is not that of the screen. A number with no mark means an inactive call.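 Rule for the calls: active = mean inhibition across replicates at least about 35%, with every replicate also reaching that limit (limit read from the data); inconclusive = only one of the two criteria met; inactive = neither criterion met.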

What follows are compounds tested against Caspase-6 (Homo sapiens) (UniProt P55212) (assay: inhibition of CASP6 peptide cleavage – biochemical, VEID-R110 fluorescence, single point, set 2, primary screen (AID 686996;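 note: 0% = median of neutral control wells and 100% = no fluorescence left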)). Settings: purified caspase-6, Z-VEID-R110 cleavage fluorescence; at 12.5 µM; active compounds read high.
Caspase-6 (Homo sapiens), sequence (P55212 24-179 limits assumed): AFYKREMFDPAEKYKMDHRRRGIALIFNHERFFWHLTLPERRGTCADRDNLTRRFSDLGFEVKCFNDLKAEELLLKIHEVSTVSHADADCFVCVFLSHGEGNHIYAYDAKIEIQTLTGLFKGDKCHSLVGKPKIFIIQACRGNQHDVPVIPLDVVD
Caspase-6 (Homo sapiens), sequence (P55212 194-293 limits assumed): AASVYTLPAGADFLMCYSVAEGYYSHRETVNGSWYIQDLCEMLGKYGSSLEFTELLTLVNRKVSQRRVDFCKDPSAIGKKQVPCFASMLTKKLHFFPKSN
With C=CCn1c(=S)[nH]c2scc(-c3ccco3)c2c1=O the inhibition was 80.7% (active). CC(C)NC(=O)N(C)C[C@H]1Oc2ccc(NS(C)(=O)=O)cc2CC(=O)N([C@@H](C)CO)C[C@H]1C was tested, and the inhibition was -2.92%. With CCN=c1sc(C(=O)Nc2ccccc2)c(C)n1CC the inhibition was 67.5% (active). In the case of Cc1ccc(CNC(=O)C2CCN(S(=O)(=O)c3ccc4nc5c(c(C(=O)O)c4c3)CC(C)CC5)CC2)cc1 (centres undefined), the inhibition was 62.6% (active). N#CC1=C(N)Oc2c(ccc3cccnc23)C1c1ccncc1 (centres undefined) was tested, and the inhibition was 3.1%. Work on CCC(=O)N(C)C[C@@H]1Oc2cc(C#CCN(C)C)ccc2S(=O)(=O)N([C@H](C)CO)C[C@H]1C yielded an inhibition of -0.78%. For C[C@H](CO)N1C[C@H](C)[C@H](CN(C)S(C)(=O)=O)Oc2ccc(NC(=O)CCCN(C)C)cc2C1=O, the inhibition was -7.82%. C[C@@H]1CN([C@H](C)CO)C(=O)c2cc(C#CC3CC3)cnc2O[C@@H]1CN(C)Cc1ccccn1 showed an inhibition of -0.477%. With O=C(C[C@H]1CC[C@H]2[C@@H](COC[C@H](O)CN2S(=O)(=O)c2cccc(F)c2)O1)NC1CCC1 the inhibition was 0.605%. CC(C)(C)[S@](=O)N1Cc2cc(C(=O)N3CCCCC3)nc(-c3cccc(-c4ccccc4F)c3)c2[C@@H]1CCO showed an inhibition of -3.88%. Work on Cc1ccc(S(=O)(=O)N[C@H]2CC[C@H](CC(=O)O)O[C@H]2CO)cc1 yielded an inhibition of 3%. C[C@@H]1CCCCO[C@@H](CN(C)C(=O)Nc2ccc(C(F)(F)F)cc2)[C@H](C)CN([C@H](C)CO)C(=O)c2cc(NC(=O)c3ccccc3)ccc2O1 gave an inhibition of -0.72%. CCOc1ccc(C(=O)NCC(=O)N2CCCCCCC2)cc1OCC showed an inhibition of -0.226%. With C[C@H](CO)N1C[C@H](C)[C@H](CN(C)Cc2ccc(C(=O)O)cc2)Oc2ncc(-c3ccccc3)cc2C1=O the inhibition was -1.47%. O=C(C1CCCC1)N1CC(=O)N2[C@H](C1)[C@@H](c1ccc(-c3cccnc3)cc1)[C@@H]2CO gave an inhibition of -0.455%. Cc1noc(C)c1S(=O)(=O)N(C)C[C@H]1OCCCC[C@@H](C)Oc2ccc(NC(=O)C3CCCCC3)cc2C(=O)N([C@H](C)CO)C[C@@H]1C was tested, and the inhibition was -3.38%. For C[C@H](CO)N1C[C@H](C)[C@H](CN(C)Cc2ccc(C(F)(F)F)cc2)OCCCC[C@H](C)Oc2ccc(NS(=O)(=O)c3ccc(Cl)cc3)cc2C1=O, the inhibition was 0%. C[C@@H]1CN([C@H](C)CO)C(=O)c2cc(NC(=O)Cc3ccccc3)ccc2O[C@@H](C)CCCCO[C@H]1CN(C)C(=O)Cc1ccccc1 gave an inhibition of 1%. Compound CN(C)CCCNC(=O)C[C@H]1CC[C@H]2[C@@H](COC[C@H](O)CN2C(=O)c2ccncc2)O1 has an inhibition of 0.773%. C[C@@H]1CN([C@@H](C)CO)S(=O)(=O)c2ccc(C3=CCCCC3)cc2O[C@@H]1CN(C)C(=O)CN(C)C was tested, and the inhibition was 0.621%. With CO[C@H]1CN(C)C(=O)c2ccc(NC(=O)C3CC3)cc2OC[C@@H](C)N(Cc2ccc(F)cc2)C[C@@H]1C the inhibition was 3.32%. In the case of C[C@@H]1CCCCO[C@H](CN(C)S(=O)(=O)c2cccs2)[C@H](C)CN([C@@H](C)CO)C(=O)c2cc(NC(=O)Nc3ccc4c(c3)OCO4)ccc2O1, the inhibition was -0.622%. In the case of C[C@@H]1CN([C@H](C)CO)C(=O)c2c(c3ccccc3n2C)-c2ccccc2CO[C@H]1CN(C)S(=O)(=O)c1ccccc1F, the inhibition was -0.557%. In the case of O=C1C[C@@](C(=O)NCC(F)(F)F)(c2ccc([N+](=O)[O-])cc2)[C@@H](c2ccc(CO)cc2I)N1C1CCCCC1, the inhibition was 2.45%. Compound O=C(Nc1ccc2c(c1)OCCO2)c1ccoc1 has an inhibition of 0.545%. CC1CN(C(=O)c2ccccc2NS(=O)(=O)c2cccc([N+](=O)[O-])c2)CC(C)O1 (centres undefined) showed an inhibition of 0.082%. Work on O=C(Nc1ccncc1)c1ccc([N+](=O)[O-])cc1Cl yielded an inhibition of -0.931%. For COc1ccccc1-c1cccc(-c2nc(C(=O)N3CCN(C)CC3)cc3c2[C@H](CCO)N([S@@](=O)C(C)(C)C)C3)c1, the inhibition was -1.46%. For C[C@H](CO)N1C[C@H](C)[C@H](CN(C)Cc2ccc(C(F)(F)F)cc2)Oc2ccc(NC(=O)CCCCCC(=O)Nc3ccccc3N)cc2CC1=O, the inhibition was 1.34%. COc1ccc(-c2cc(C(=O)NC(Cc3c[nH]c4ccccc34)C(=O)O)c(C)o2)cc1OC (centres undefined) was tested, and the inhibition was 50.7% (active). CCOc1cc(C(=O)O)ccc1OCCOc1ccccc1 was tested, and the inhibition was 35.6% (active). In the case of O=S(=O)(Nc1ccccc1Cl)c1cccc2nsnc12, the inhibition was 51.3% (active). Compound Cc1nnc(SC(C)C(=O)Nc2ccc(S(=O)(=O)NC3CCCCC3)cc2)s1 (centres undefined) has an inhibition of 3.47%. With Cc1noc(C)c1NC(=O)N(C)C[C@H]1Oc2c(NC(=O)c3nc4ccccc4s3)cccc2C(=O)N([C@@H](C)CO)C[C@@H]1C the inhibition was -1.84%. In the case of CCOC(CNC(=O)C1CCN(S(=O)(=O)c2ccc3nc4c(c(C(=O)O)c3c2)CC(C)CC4)CC1)OCC (centres undefined), the inhibition was 33.4%. Compound CC(=O)N1c2ccc(S(=O)(=O)N3CCC(C(=O)NCc4ccc(F)cc4)CC3)cc2CC1C (centres undefined) has an inhibition of 22.3%. O=C(Nc1ccccc1C(=O)Nc1ccncc1)c1ccc([N+](=O)[O-])cc1 was tested, and the inhibition was -0.84%. COCCNC(=O)CSc1nc(N)c(NC(=O)c2ccco2)c(=O)[nH]1 showed an inhibition of 2.38%. Work on CCCN1[C@H](C(=O)N[C@H](C)c2ccccc2)[C@@H](CO)[C@@H]2Cn3c(ccc(-c4ccccc4)c3=O)[C@@H]21 yielded an inhibition of -1.76%. CCOc1ccc(OCC)c(NC(=O)CCS(=O)(=O)c2ccc(C)cc2)c1 was tested, and the inhibition was 0.288%. For COc1ccccc1CCNC(=O)C1CCN(C(=O)/C=C/c2ccccc2)CC1, the inhibition was -1.88%. For COc1ccc(Br)cc1/C=N/Nc1ccc(S(=O)(=O)Nc2ccccc2C(=O)O)cc1[N+](=O)[O-], the inhibition was 49.3% (active). With N#Cc1c(C(F)(F)F)cc(-c2ccc(Cl)cc2)nc1SCC(=O)O the inhibition was -2.92%. Compound O=C(CCCN1C(=O)/C(=C/c2cccs2)SC1=S)Nc1ccc(O)cc1 has an inhibition of 0.413%. With O=C(C[C@@H]1CC[C@H]2[C@@H](COC[C@H](O)CN2C(=O)Nc2ccccc2)O1)NCc1ccccc1F the inhibition was -1.64%. Cc1cc(C)cc(C(=O)NC2C(=O)N3C(C(=O)O)=C(CSc4nnc(C)s4)CSC23)c1 (centres undefined) gave an inhibition of 9.95%. Compound Cc1ccc(-c2cnc3c(c2)C(=O)N([C@H](C)CO)C[C@@H](C)[C@@H](CN(C)C(=O)CN(C)C)O3)cc1 has an inhibition of -0.686%. Work on COc1ccc(-c2cc(=O)oc3cc(OCC(=O)N[C@@H](Cc4c[nH]c5ccccc45)C(=O)O)ccc23)cc1 yielded an inhibition of 5.8%. In the case of COc1ccc(C=Nc2cccc3ncccc23)cc1, the inhibition was 44.7% (active). Cc1ccc(S(=O)(=O)N[C@@H]2CC[C@H](CCn3cc(C4(O)CCCC4)nn3)O[C@H]2CO)cc1 gave an inhibition of -2.61%. For CO[C@H]1CN(C)C(=O)c2ccc(NS(=O)(=O)c3ccccc3)cc2OC[C@H](C)N(Cc2nccs2)C[C@@H]1C, the inhibition was 0.023%. In the case of CS(=O)(=O)c1ccc2c(c1)SC1=NC(=O)/C(=C/c3ccco3)C(=N)N12, the inhibition was 56.4% (active). For CCN(CC)CCCC(C)n1c2nc(=O)[nH]c(=O)c-2nc2cc(Cl)ccc21 (centres undefined), the inhibition was 81.9% (active). In the case of O=C(O)CCn1c(O)c(C=C2N=c3ccccc3=N2)sc1=S, the inhibition was 35.5% (active). In the case of Cc1oc2c(c1C(=O)N1CCOCC1)C(=O)c1ccccc1C2=O, the inhibition was 62.8% (active). For O=C(CCS(=O)(=O)c1ccc(Br)cc1)NCCc1ccc(Cl)cc1, the inhibition was 49% (active). COc1ccc(S(=O)(=O)N(CC(=O)N/N=C/c2ccc(C(=O)O)cc2)Cc2ccccc2)cc1OC gave an inhibition of 3.65%. C[C@@H]1CN([C@@H](C)CO)C(=O)Cc2cc(NC(=O)CCN3CCOCC3)ccc2O[C@H]1CN(C)S(=O)(=O)c1ccccc1 showed an inhibition of -0.675%. Cc1nc2ccccc2c(=O)n1-c1ccc(F)c(NC(=O)c2cccs2)c1 gave an inhibition of -0.817%. For C[C@H](O)C#Cc1ccc2c(c1)O[C@@H](CN(C)Cc1cncnc1)[C@H](C)CN([C@H](C)CO)S2(=O)=O, the inhibition was -2.4%. Work on CC(C)n1ncc2c(C(=O)NCc3ccccc3CN(C)C)cc(C3CC3)nc21 yielded an inhibition of -1.64%. Compound COc1ccccc1NC(=O)N1C[C@H](O)COC[C@H]2O[C@H](CC(=O)NCCc3ccccc3)CC[C@@H]21 has an inhibition of 1.79%. With N#C[C@H]1[C@@H](c2ccccc2-c2ccccc2F)[C@@H](CO)N1C(=O)C1CCC1 the inhibition was -2.32%. COc1ccc2c3c(n(C)c2c1)[C@@H](CO)N(C)CC31CN(CC2CC2)C1 was tested, and the inhibition was -5.67%. Work on Cc1c(C(=O)Nc2ccccc2)sc2nc3n(c(=O)c12)CCCCC3 yielded an inhibition of 14.7%. CCO[C@@H]1OC(C(=O)N2CCOCC2)=C[C@H](C)[C@H]1CCCO was tested, and the inhibition was -0.276%. For NC1=CC(=O)C(=O)c2cccnc21, the inhibition was 93.8% (active). Compound COc1ccccc1CNc1nc(Nc2ccccc2Cl)c2sccc2n1 has an inhibition of -1.14%. With O=C(Nc1cccc(F)c1)c1coc(=O)c(Br)c1 the inhibition was 51.7% (active). O=C(C1CCC1)N1CC[C@@H]2[C@H]1c1cc(C#Cc3ccc(F)cc3)ccc1N[C@@H]2CO gave an inhibition of 1.04%. In the case of O=C(CCN1C(=O)c2ccccc2C1=O)Nc1cccc(F)c1, the inhibition was -0.612%. For CO[C@H]1CN(C)C(=O)c2cc(NC(=O)Nc3cccc(F)c3)ccc2OC[C@@H](C)N(C)C[C@@H]1C, the inhibition was -5.35%. CCC(=O)N1CCCCN2[C@H](C1)[C@@H](c1ccc(C#CCOC)cc1)[C@@H]2CO showed an inhibition of -1.73%. In the case of C[C@@H]1CN([C@H](C)CO)C(=O)Cc2cc(NC(=O)CCN3CCOCC3)ccc2O[C@H]1CN(C)C, the inhibition was 0.558%.
